# TRHR PAM = allosteric enhancers of human TRH receptor; P34981; 360,000 tested, 0.66% active; enhancement, % at 2 µM; TRHR cells, fluo-8 calcium fluorescence, EC20 TRH enhancement; in the data active = enhancement above about 30%; also: 0% is about no effect
# Target sequence (P34981 whole entry, looked up): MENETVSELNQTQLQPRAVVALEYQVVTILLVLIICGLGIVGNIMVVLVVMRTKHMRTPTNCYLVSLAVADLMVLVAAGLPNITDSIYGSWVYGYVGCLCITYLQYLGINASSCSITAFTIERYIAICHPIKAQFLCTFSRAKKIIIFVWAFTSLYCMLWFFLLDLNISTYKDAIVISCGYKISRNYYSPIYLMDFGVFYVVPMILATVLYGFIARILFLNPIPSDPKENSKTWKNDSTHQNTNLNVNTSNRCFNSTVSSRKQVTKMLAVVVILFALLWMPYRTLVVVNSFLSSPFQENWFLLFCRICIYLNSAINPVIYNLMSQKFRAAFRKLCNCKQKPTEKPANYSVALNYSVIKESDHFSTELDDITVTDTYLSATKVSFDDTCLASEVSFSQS
#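 Enhancer read-out: after compound pinning and an initial kinetic agonist-mode read, an EC20 of TRH (10 nM final) was injected and fluo-8 calcium signal (Ex 480/Em 530) followed at 1 s/cycle for 100 cycles in TRHR-expressing cells.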
# D1 antag = human D1 dopamine receptor antagonism; P21728; HEK293 TREx D1 cells, calcium flux, dopamine EC80; stronger effect = lower value; activity change, negative = inhibition, % at 10 µM; 360,000 tested, 3.2% active; AID 504652; in the data active = activity change below about -30%; also: % is scaled to controls: 0 for no effect and ±100 for the full control effect
#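 After overnight tetracycline induction at 30 C, force-coupled D1 HEK293 cells took up a no-wash calcium dye at room temperature. Compounds were added and monitored 180 s, and the response to EC80 dopamine was then recorded.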
# Epigenetic derep = derepresses silenced GFP reporter in murine cells; murine LDR cells, GFP reporter derepression, 30 h; Potency, µM (doses to about 53.9 µM), inactives show top-dose GFP activation, usual class: activators; 280,000 tested, 0.2% active; AID 1865; active = well fitted activation curve with a large enough effect; inconclusive = small, poorly fitted or top-dose-only effect; also: potency is read from the fitted curve at half-maximal effect; % of control where 0% means no effect; nearly all actives have a fitted effect of over 60% in size
#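 GFP-positive cell count by laser-scanning cytometry (objects 20–120 um) after 30 h, 37 C compound exposure of murine LDR cells; reporter is CMV-GFP integrated at a silenced locus, inducible by HDAC or DNMT inhibitors.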
# D1 ag = human D1 receptor agonism; P21728; HEK293 T-REx D1 cells, calcium flux, agonist mode; activation, % at 2 µM; 360,000 tested, 1% active; AID 504660; also: 0% is about no effect
#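 Inducible HEK293 T-REx D1 cells, force-coupled to calcium signalling, were plated at 4000 cells/well with tetracycline and held overnight at 30 C. After no-wash calcium dye loading, compound-evoked calcium rise over 180 s flagged agonists.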
# D1 potentiator = enhances dopamine response at the human D1 receptor; AID 504651; 360,000 tested, 0.036% active; P21728; potentiation, % at 10 µM; HEK293 TREx D1 cells, calcium flux, dopamine EC20 potentiation; in the data active = potentiation above about 30%; also: 0% is about no effect
# TRHR agonist = TRH receptor (human) agonism. P34981. TRHR cells, calcium flux fluo-8, FDSS agonist mode. activation, % at 2 µM. 360,000 tested, 0.18% active. AID 493084; also: 0% is about no effect
#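 TRHR-expressing cells loaded with fluo-8 calcium dye; 23 nL library compound pin-transferred, kinetic FDSS fluorescence (Ex 480/Em 530) recorded about 180 s for agonist-induced calcium release, before a 10 nM TRH EC20 addition for potentiator mode.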
# Starred values were filed as active, the others as inactive; ? = inconclusive; nt = no result given; ! = not confirmed by another sample; [ ] = remark or other dose. This is a sample that favours compounds with a hit; in the whole collection about 4.6% have one here. Rule as the data show it, unless noted: active = activation above about 30%; inactive = the rest.
SMILES,TRHR PAM,D1 antag,Epigenetic derep,D1 ag,D1 potentiator,TRHR agonist
CC(=O)c1ccc(NC(=O)c2cccc(NC(=O)N3CCSc4ncccc43)c2)cc1,4,-19,10%,3,-3,0
CCN(CC)C(=O)Cn1cc(C(=O)C(=O)NCCCN2CCOCC2)c2ccccc21,-1,-34*,nt,2,0,0
O=C(c1ccc(CS(=O)c2ccccc2Cl)o1)N1CCN(c2ccccn2)CC1 (centres undefined),-6,-36*,nt,3,-4,0
O=C(CN1C(=O)CSc2ccc(S(=O)(=O)N3CCCC3)cc21)NCc1ccc(F)cc1Cl,-4,-3,0%,-1,2,-1
Cc1oc(-c2ccccc2)cc1C(=O)NC1CCN(Cc2ccccc2)CC1,4,-85*,0%,3,-16,0
Cc1ccccc1Nc1c(-c2c[nH]c3ccccc23)nc2cccc(C)n12,-1,-5,0%,33*,3,11
COc1ccc(Cl)cc1C(=O)NCc1ccc2c(c1)OCO2,-8,11,nt,6,4,0
COc1ccc(CN2CCC(Oc3cc(C(=O)NC4CC4)ccc3OC)CC2)c(O)c1,1,-77*,nt,4,-15,0
CCc1ccccc1NC(=O)c1ccc2c(c1)CCCN2S(C)(=O)=O,0,7,-1%,-1,0,-1
CC(C)c1cc(CNC(=O)c2ccc(OC3CCN(Cc4ccccn4)CC3)cc2)on1,-2,-53*,nt,13,-7,0
COc1ccc(-c2noc(N3CCC(C(=O)N4CCN(c5cccc(OC)c5)CC4)CC3)n2)cc1,5,4,-1%,6,-3,0
CCC(=O)Nc1ccc(CC)cc1-c1nc2ccccc2n(CC(=O)Nc2cccc(Cl)c2)c1=O,1,2,-1%,3,-1,0
COC(=O)C1=C(C)N(Cc2ccccc2)C(=NCC(C)C)N[C@H]1c1ccccc1,-7,2,nt,40*!,-5,0
COCCNc1c(-c2ccc(OC)c(OC)c2)nc2ccc(Cl)cn12,4,32,0%,0,2,0
Cc1ccc(S(=O)(=O)N(C)C)cc1NC(=O)CSc1nnnn1-c1ccc(O)cc1,1,-8,1%,3,-1,2
O=C(NCCS(=O)(=O)c1ccc(Br)cc1)c1ccc(Cl)cc1Cl,-1,-39*,nt,1,-8,-1
CCN1C(=O)/C(=C/c2cnn(C)c2C)SC1=S,-5,-32*,-2%,2,4,1
COc1cccc(C(=O)Nc2cccc(-c3nc4ncccn4c3C)c2)c1,-3,-5,-2%,-1,-1,0
Cc1ccc(CNC(=O)CSc2ccc(-c3ccccn3)nn2)cc1,0,21,0%,-2,-1,-1
O=C(CSc1ncc2c(n1)-c1cc(Cl)ccc1N(Cc1ccccc1)S2(=O)=O)Nc1ccc(F)cc1F,6,33,14%,4,4,1
COc1ccc(-c2noc(N3CCC(C(=O)N4CCN(c5cccc(C)c5C)CC4)CC3)n2)cc1,-3,-8,0%,5,1,0
Cc1onc(-c2ccccc2)c1C(=O)Nc1nnc(C(C)C)s1,1,10,nt,4,1,0
N#Cc1c(-c2ccco2)cc(C2CC2)nc1N,2,-8,0%,3,-3,0
COc1cc(Cl)c(C)cc1NC(=O)Cn1c2ncccc2c(=O)n1-c1ccccc1,-8,16,1%,3,1,0
CCCN(CCC)C(=O)[C@@H](CCC(=O)O)NC(=O)c1ccccc1,nt,nt,11%[16.9 µM],nt,nt,nt
SMILES,TRHR PAM,D1 antag,Epigenetic derep,D1 ag,D1 potentiator,TRHR agonist
CCCn1c(=O)c2sccc2n2c(CCCC(=O)NCCc3ccc(Cl)cc3)nnc12,4,0,-3%,1,-2,-1
Cc1cccc(NS(=O)(=O)c2ccc3[nH]c(=O)ccc3c2)c1C,0,1,1%,12,-2,0
Cc1cccc(N2CCN(C(=O)CCS(=O)(=O)c3ccc4c(c3)CC(=O)N4C)CC2C)c1 (centres undefined),0,-1,2%,1,-5,0
O=C(NCCOc1ccccc1)c1cccc(S(=O)(=O)NCc2ccccc2)c1,-5,-38*,nt,22,-8,0
CN1CCN(c2ccc(NC(=O)c3ccc(C(F)(F)F)cc3)cn2)CC1,-1,-41*,-1%,4,-8,1
Cc1ccc(CNC(=O)CN2N=C(c3ccccc3)CCC2=O)cc1,-3,2,2%,-5,0,-1
OC(COCCOc1ccc(Br)cc1)CN1CCN(Cc2ccccc2)CC1 (centres undefined),11,-31*,-1%,27,-11,1
O=[N+]([O-])c1ccc(Cl)c(-c2ccc(/C=N/n3cnnc3)o2)c1,-4,-42*,nt,0,-1,-1
Cn1c(SCc2c(F)cccc2Cl)nc2c(c1=O)SCC2,-8,-31*,2%,2,-8,-1
Cc1cc(C)c(-c2cc(C(=O)Nc3cc(C)ccc3C)[nH]n2)c(O)c1,33*,-23,nt,4,0,0
COc1ccc2oc(=O)c(C(=O)N3CCN(c4ccccc4)CC3)cc2c1,-6,-41*,-3%,0,-1,-1
O=C(COC(=O)C1CCN(S(=O)(=O)c2cc([N+](=O)[O-])ccc2Cl)CC1)Nc1ncc(Cl)cc1Cl,17,-34*,-3%,0,2,-1
O=C(NCCc1c[nH]c2ccccc12)/C(=C\c1cccnc1)NC(=O)c1cccs1,3,4,-2%,3,2,0
CCCCCn1c(=O)c2c(nc3n2CCN3c2ccc(Br)cc2)n(C)c1=O,0,7,0%,0,4,0
Cc1nc(CSc2nnc(C)s2)cs1,1,-42*,0%,1,-2,0
Cc1ccc(C(=O)N/C(=C\c2cccs2)C(=O)NCCc2c[nH]c3ccccc23)cc1C,3,-39*,-2%,2,3,1
O=C(Nc1ccc(F)c(Cl)c1)Nc1c[nH]c(=O)[nH]c1=O,1,-12,-2%,2,-2,0
Cc1cccc(-c2noc(CN(C(=O)COc3ccc(Br)cc3C)C(C)C)n2)c1,12,-2,0%,19,-2,1
